Screening data (PubChem BioAssay)
JMJD2A Tudor inh: blocks the human JMJD2A Tudor domain; Potency, µM (titrated, usually from 114 µM), for inactives: at the highest dose activity change, negative = inhibition, hits mostly inhibitors; AlphaScreen JMJD2A-Tudor / H3K4me3 peptide binding; hit rate 4.4% among 390,000; O75164; further: on the % scale 0 is the no-effect control and ±100 the full control effect; nearly all actives have a fitted effect of over 50% in size
BAZ2B inh: BAZ2B (human) inhibition | AlphaScreen BAZ2B-H3K14Ac peptide displacement | Potency, µM (highest dose often 114 µM), for the others: at the highest dose activity change, negative = inhibition, hits mostly inhibitors | hit rate 4.4% among 360,000 | AID 504333; further: on the % scale 0 is the no-effect control and ±100 the full control effect; nearly all actives have a fitted effect of over 60% in size
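Compounds, titrated to a top concentration of 110 uM, were incubated 30 min at room temperature with preformed BAZ2B/acetyl-K14 H3 peptide complex (50 nM each). Proximity signal was measured by AlphaScreen after 20 min with beads.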
Sfp inh: Sfp phosphopantetheinyl transferase inhibition. hit rate 3.5% among 310,000. Potency, µM, for inactives: largest response in the series, negative = inhibition, usual class: inhibitors. Biochemical Sfp PPTase activity, qHTS. AID 1490;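 further: the enzyme is Sfp with the accession as filed and its product quenches rhodamine fluorescence; 0% = enzyme reaction without inhibitor and -100% = no enzyme wells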
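Buffer: 50 mM Hepes-Na pH 7.6, 10 mM MgCl2, 0.01% Nonidet P-40, 0.01% BSA. Enzyme 15 nM, pre-exposed to compound 15 min; substrates then added and fluorescence change tracked over 30 min.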
HP1b chromo inh: blocks HP1-beta chromodomain binding to methylated histone tails. P83916. AlphaScreen HP1-beta / biotin-H3K9me3 peptide binding. Potency, µM (doses to about 114 µM), inactives show at the top dose activity change, negative = inhibition, actives largely listed as inhibitors. hit rate 0.56% among 390,000; further: nearly all actives have a fitted effect of over 70% in size
Target sequence (P83916 whole entry, looked up): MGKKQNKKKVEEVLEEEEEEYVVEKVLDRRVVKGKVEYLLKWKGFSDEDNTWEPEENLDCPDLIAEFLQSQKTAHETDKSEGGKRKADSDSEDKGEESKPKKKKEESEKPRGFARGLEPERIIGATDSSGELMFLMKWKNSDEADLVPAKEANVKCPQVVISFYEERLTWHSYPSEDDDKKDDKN
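Compound inhibition of the preformed complex between 50 nM HP1-beta and 50 nM biotinylated H3K9me3 peptide was read by AlphaScreen. Buffer was PBS pH 7.4 with 0.01% Tween-20. Incubations ran 30 min at room temperature, with 10 ug/mL donor/acceptor beads.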
G9a block: blocks human histone lysine methyltransferase G9a; G9a H3K9 monomethylation, AlphaScreen, 2 h; hit rate 8.8% among 350,000; AID 504332; Potency, µM (titrated, usually from 102 µM), for inactives: at the top dose activity, negative = inhibition, actives largely listed as inhibitors; Q96KQ7; further: on the % scale 0 is the no-effect control and ±100 the full control effect; nearly all actives have a fitted effect of over 75% in size
Target sequence (Q96KQ7 913-1193 limits assumed): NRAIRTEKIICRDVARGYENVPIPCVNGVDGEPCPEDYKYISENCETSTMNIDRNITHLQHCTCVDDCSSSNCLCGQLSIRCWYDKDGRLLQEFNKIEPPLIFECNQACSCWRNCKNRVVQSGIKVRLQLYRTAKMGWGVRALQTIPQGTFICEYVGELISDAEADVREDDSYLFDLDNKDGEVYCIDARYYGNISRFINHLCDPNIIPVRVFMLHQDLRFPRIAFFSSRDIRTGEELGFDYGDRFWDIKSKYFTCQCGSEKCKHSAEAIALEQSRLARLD
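AlphaScreen read-out: biotin-H3K9 peptide (500 nM) methylation by 20 nM enzyme with 20 uM SAM, 2 h at room temperature after 15 min compound preincubation; anti-monomethyl H3K9 antibody plus donor/acceptor beads, 10 min dark.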
Starred values were filed as active, the others as inactive; u = inconclusive; x = no result given; ! = not confirmed by another sample; [ ] = another dose, or the depositor's remark. This is a sample that favours compounds with a hit; in the whole collection about 12% have one here. The call rests on the fitted dose curve; in most records, active means well fitted curve in the direction sought with a large enough effect; inconclusive means small, poorly fitted or top-dose-only effect, or another doubt; inactive means no such curve, though single readings can be large; an effect the other way counts as inactive or inconclusive. Potency means the concentration at half of the fitted maximal effect.

SMILES | JMJD2A Tudor inh | BAZ2B inh | Sfp inh | HP1b chromo inh | G9a block
S=c1[nH]nc(-c2cc(-c3ccccc3)n[nH]2)n1/N=C/c1c(Cl)cccc1Cl | 45µM* | 79µM* | 40µM* | 6% | 4µM*
Cc1ccc(N2C(=O)[C@@H]3Cc4ccccc4CN3C2=O)cc1 | 6% | -8% | -1% | 35% | 10%[12.7 µM]
CS(=O)(=O)c1ccc(C(=O)N(Cc2ccccc2)c2ccccc2)cc1 | -21% | -3% | 5% | 4% | 45µM*
CCC/C=C1/CCCOC(C(=O)NCc2ccccn2)(C(F)(F)F)C1 (centres undefined) | 4% | x | 11% | 34% | x
O=C(CCn1nc(-c2ccccc2)ccc1=O)NCCCN1CCCCCC1 | u | 79µM* | -14% | 15% | x
Cc1cc(Br)ccc1OCCCCNC(C)(C)C | 28µM* | 50µM* | -24% | 11% | x
Cc1cc(N/N=C/c2ccc(O)cc2)nc(NS(=O)(=O)c2ccccc2)n1 | 56µM* | 79µM* | 3% | 71µM* | u
Nc1ccccc1SCC(=O)Nc1ccc2c(c1)OCCO2 | -6% | -19% | -31% | 23% | 28µM*
Cc1cc(/C=C(\C#N)C(N)=O)c(C)n1-c1ccc(N2CCOCC2)c([N+](=O)[O-])c1 | u | u | -17% | u | u
COc1cccc(OC)c1C(=O)Nc1cccc(-c2cn3ccsc3n2)c1 | -23% | -26% | x | 13%[57 µM] | 5%[59 µM]
C=CCc1ccccc1OCC(=O)N/N=C/c1ccc(OC(C)=O)cc1OC(C)=O | -18% | 7% | 19% | 26% | 11%
Cc1oc(-c2ccc3c(c2)OCCO3)cc1C(=O)NC(CCC(=O)O)C(=O)O (centres undefined) | -11% | u | 18µM* | 46% | u
FC(F)(F)C1=CC(c2ccc(Br)cc2)=NCCN1 | -14% | 3% | 14% | 13% | -2%
CCOC(CNC(=O)c1ccc(N2CCc3ccccc32)c([N+](=O)[O-])c1)OCC | 56µM* | 40µM* | 3% | 28µM* | 11µM*
COc1ccc(C2NC3=C(CCCC3)C(C#N)(C#N)C2(C#N)C#N)cc1 (centres undefined) | x | -35% | 56µM* | x | 8.9µM*
Cc1ccc2[nH]c(=O)c3cc(C(=O)N4CCN(c5ccccc5F)CC4)sc3c2c1 | -14% | 4% | x | 8% | 0%[59 µM]
N#C/C(C(=O)NCc1ccco1)=C1/SC=C(c2ccccc2)N1c1ccccc1 | -7% | -3% | 0% | 35% | 16µM*
CCOc1ccc(NC(=O)c2ccc(C#CC(C)(C)O)cc2)cc1 | -4% | -6% | 16% | 19% | -2%
COc1ccc2cc1Oc1ccc(cc1)C[C@H]1c3c(cc4c(c3Oc3cc5c(cc3OC)CCN(C)[C@@H]5C2)OCO4)CCN1C | 35µM* | -38% | 2% | u | 11µM*!
NC(=O)C[C@@H]1N[C@]2(C(=O)Nc3ccccc32)[C@@H]2C(=O)N(C3CCCCC3)C(=O)[C@H]12 | -2% | -2% | 21% | 7% | -32%
COc1ccc(NC(=O)C(Cl)=C(Cl)Cl)cn1 | -2% | 5% | 8% | 24% | 25%
CCc1nc2sc(C(C)=O)c(N)c2c2c1CCCC2 | 30% | -6% | -22% | 91% | 0%[12.7 µM]
CNc1n[nH]c(=S)s1 | 5µM* | -24% | 35µM* | 25µM* | 3.5µM*
COCCN(C(=O)CSc1nncn1-c1ccccc1)c1c(N)n(Cc2ccccc2)c(=O)[nH]c1=O | -5% | 8% | 8% | 3% | -7%[59 µM]
COc1cc(NC(=O)CSc2nnc3c4ccccc4n(C)c3n2)cc(OC)c1OC | -16% | x | x | -1% | x
CSCCC(NC(=O)c1cc([N+](=O)[O-])ccc1Cl)C(=O)O (centres undefined) | -8%[57.1 µM] | 13% | -3% | 47% | 79µM*
COc1ccc(C2CC(c3ccccc3)=NN2C(=O)CN2CCN(Cc3ccccc3)CC2)cc1 (centres undefined) | 79µM* | 35µM* | 18% | -31% | u
CC(=O)C1=C(C)NC(SCC(=O)Nc2nc3ccccc3s2)=C(C#N)C1c1ccc(Cl)cc1 (centres undefined) | -32% | -25% | 40µM* | 10% | 8.9µM*
Cc1ccc(N2CCOCC2)c2c1C(=O)c1ccccc1C2=O | 32µM* | 14µM* | 1% | 13µM* | 3.5µM*
Cc1ccc2cc(C3C(C#N)=C(N)Oc4c3ccc3cccnc43)c(=O)[nH]c2c1 (centres undefined) | u | u | 10µM* | 29% | -20%[0.0925 µM]
